Rows were chosen to be rich in hits. Some 2.1% of all compounds tested hit in one or more screens of this group.
PrPC TRFRET: inhibitors of human cell surface prion protein PrPC, primary screen, cell-based, TR-FRET. TR-FRET read-out. inhibition, % at 13.8 µM. 370,000 tested, 0.43% active. AID 720596, 2013; in the data active = inhibition above about 24%
MazF activator: activators of E. coli MazEF toxin-antitoxin RNase, primary screen, biochemical, fluorescence, uHTS. activation, % at 20 µM. 350,000 tested, 0.32% active. FAM/BHQ RNA-DNA oligo cleavage fluorescence, 5 h. Endoribonuclease toxin MazF (Escherichia coli (strain K12)), P0AE70; in the data active = activation above about 50%
Target sequence (P0AE70 whole entry, looked up): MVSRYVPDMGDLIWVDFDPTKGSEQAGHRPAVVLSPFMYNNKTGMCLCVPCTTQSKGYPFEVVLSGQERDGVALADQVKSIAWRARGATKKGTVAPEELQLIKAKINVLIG
PrP 5UTR inh: inhibition of PrP 5' UTR reporter expression | 340,000 tested, 0.35% active | AID 488862, 2010 | cell-based PrP 5' UTR mRNA reporter, plate reader | inhibition, % (no concentration beside the values); in the data active = inhibition above about 52%
PfHsp40 rescue: rescue of yeast from PfHsp40 toxicity, primary screen, S. cerevisiae, ATP luminescence; growth rescue, % at 12.5 µM; 340,000 tested, 0.68% active; S. cerevisiae expressing PfHsp40, growth rescue; in the data active = growth rescue above about 28%, passing the limit was not always enough;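 note: yeast W303a lacking pdr1 and pdr3 grown in galactose medium; growth measured after three days at 30 °C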
DUSP3 inh: VHR1 phosphatase inhibitors, primary screen, biochemical, absorbance, uHTS. 290,000 tested, 0.52% active. inhibition, % at 13.3 µM. Dual specificity protein phosphatase 3 (Homo sapiens), P51452. recombinant VHR phosphatase, pNPP absorbance; in the data active = inhibition above about 50%
Target sequence (P51452 whole entry, looked up): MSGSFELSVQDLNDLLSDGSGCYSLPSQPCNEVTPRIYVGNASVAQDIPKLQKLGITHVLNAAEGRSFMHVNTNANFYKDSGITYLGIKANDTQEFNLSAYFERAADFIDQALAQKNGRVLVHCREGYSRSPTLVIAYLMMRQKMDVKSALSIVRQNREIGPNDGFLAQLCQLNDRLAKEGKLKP
BJeLR lethal: MLPCN primary cell-based screen for lethality selective to Ras in HRASV12 cells; 300,000 tested, 0.17% active; inhibition, % (test concentration not listed); AID 1554, 2009; BJeLR (HRASV12) viability, CellTiter-Glo ATP luminescence, 48 h; in the data active = inhibition above about 50%
Each line names hits and unclear results; the compound was inactive in the other large screens.

CC(C)(C)NC(=S)Nc1ccc(Nc2ccccc2)cc1	DUSP3 inh 53
CC(C)(C)c1ccc(/C=C(\c2nc3ccccc3[nH]2)S(=O)(=O)c2ccccc2)cc1	none (no result: PrPC TRFRET, DUSP3 inh)
O=C(Nc1nc(-c2ccccn2)cs1)c1ccco1	PfHsp40 rescue 43
Oc1ccc(N=Nc2ccccc2)o1	PfHsp40 rescue 288
O=[N+]([O-])c1cc(/C=N/O)ccc1SCc1ccccc1Cl	DUSP3 inh 53
COCCNc1nc(NCCN2CCNC2=O)c2sc(-c3ccccc3)cc2n1	none (no result: MazF activator, PrP 5UTR inh, PfHsp40 rescue, DUSP3 inh, BJeLR lethal)
CCC(C)C(N)C1=NC(C(=O)N[C@@H](CC(C)C)C(=O)N[C@H](CCC(=O)O)C(=O)N[C@H](C(=O)N[C@H]2CCCCNC(=O)[C@H](CC(N)=O)NC(=O)[C@@H](CC(=O)O)NC(=O)[C@H](Cc3cnc[nH]3)NC(=O)[C@@H](Cc3ccccc3)NC(=O)[C@H]([C@@H](C)CC)NC(=O)[C@@H](CCCN)NC2=O)[C@@H](C)CC)CS1 (stereo partly drawn)	MazF activator 387 (no result: DUSP3 inh, BJeLR lethal)
CC1CC(=O)N(c2ccc(NCc3ccc(Cl)cc3)c([N+](=O)[O-])c2)C1=O (stereo not drawn)	MazF activator 214.4
C[C@@H]1CN([C@@H](C)CO)C(=O)CCCn2nncc2CO[C@H]1CN(C)CC1CCCCC1	none (no result: MazF activator, PrP 5UTR inh, PfHsp40 rescue, DUSP3 inh, BJeLR lethal)
COc1cc(NC(=O)C2CCCN(c3ncnc4c3nc3n4CCCCC3)C2)cc(OC)c1OC (stereo not drawn)	PfHsp40 rescue 44
C(=N/N1CCN(c2ccccc2)CC1)/c1ccncc1	PfHsp40 rescue 164
CCOC(=O)C1=C(C)N(CC(C)C)C(=O)/C1=C\c1cccs1	MazF activator 58.8
Cc1ccc(O)c(C(=O)c2cc(C#N)c3nc4ccccc4n3c2)c1	MazF activator 90.2
CCOc1ccccc1NCc1cc(=O)oc2cc(C)c(O)cc12	DUSP3 inh 55
O=S1(=O)[C@H]2C[C@@H]3C=C[C@@]2(CN1Cc1cccc(C(F)(F)F)c1)O3	none
CN(C)Cc1c(C(=O)N/N=C/c2cccc(OCc3ccccc3)c2)nnn1-c1nonc1N	none
COc1ccc([C@H]2C[C@H](O)[C@@H](n3cc(C4CC4)nn3)CN2C(=O)c2cccs2)cc1	none (no result: PrP 5UTR inh, PfHsp40 rescue, DUSP3 inh, BJeLR lethal)
CN1CCN(c2nc3c(c(=O)[nH]c(=O)n3C)n2CCCSc2ncccn2)CC1	none
COc1ccc(-n2nc(C#N)c(Cl)cc2=O)cc1	PfHsp40 rescue 190 (no result: BJeLR lethal)
O=C(Cc1ccc(Br)cc1)N1CCOCC1	PfHsp40 rescue 36.3
O=C(O)c1cc(O)c2c(c1)[C@@H]([C@H]1c3cc(C(=O)O)cc(O)c3C(=O)c3c(O[C@@H]4O[C@H](CO)[C@@H](O)[C@H](O)[C@H]4O)cccc31)c1cccc(OC3O[C@H](CO)[C@@H](O)[C@H](O)[C@H]3O)c1C2=O (stereo partly drawn)	PrPC TRFRET 61.5 (no result: DUSP3 inh)
Cc1ccc(C(=O)NCCCNC(=O)c2ccco2)cn1	DUSP3 inh 56
CC/C(=N\NC(=O)c1ccccc1O)c1c(O)n(C2CCCCC2)c(=O)[nH]c1=O	none
CC(C)(C)c1cc(NCc2ccccn2)n2ncc(-c3ccccc3)c2n1	PfHsp40 rescue 51.5
O=[N+]([O-])c1nn(-c2ccc3c(c2)OCCO3)n(O)c1=NCc1ccccc1Cl	MazF activator 71.1
O=C(CSc1ccc(S(=O)(=O)N2CCCCC2)cn1)Nc1ccccc1Br	none (no result: DUSP3 inh, BJeLR lethal)
C/C(=N\NC(=O)c1ccc(F)cc1)c1ccccn1	BJeLR lethal 106
CCCCNS(=O)(=O)c1ccc2nc(SCC(=O)c3ccc(C#N)cc3)[nH]c2c1	DUSP3 inh 57
N#C/C(=C\c1cn(-c2ccccc2)nc1-c1cc2ccccc2o1)c1nc2ccccc2[nH]1	MazF activator 741
CCOC(=O)CSc1nnc(CSc2nc3sc4c(c3c(=O)[nH]2)CCC4)n1-c1ccccc1	none
Cc1ccc2cc(CN(Cc3cccs3)Cc3nnnn3CC3CCCO3)c(=O)[nH]c2c1C (stereo not drawn)	PfHsp40 rescue 73
Cc1ccc(F)cc1NC(=O)CSCc1nc2sc(C)c(C)c2c(=O)[nH]1	none (no result: PfHsp40 rescue, DUSP3 inh)
c1ccc(CC2CCN(Cc3ccccn3)CC2)cc1	PfHsp40 rescue 50.2
Oc1ccccc1C1SC(c2ccccc2O)SC(c2ccccc2O)S1 (stereo not drawn)	PfHsp40 rescue 32.2 (no result: DUSP3 inh, BJeLR lethal)
Cc1ccc(S(=O)(=O)NCC(c2cccnc2)N2CCc3ccccc32)cc1 (stereo not drawn)	none
COc1ccccc1OCC(=O)NCC1CCCN(C(=O)c2cccc(C)c2)C1 (stereo not drawn)	none (no result: PrP 5UTR inh, PfHsp40 rescue, DUSP3 inh, BJeLR lethal)
COc1ccccc1CNC(=O)C(=O)c1cn(CC(=O)N2CCCC2)c2ccccc12	DUSP3 inh 52
CCOC(=O)Cc1csc(NC(=O)CSc2nc(=O)[nH]c3c2CCCC3)n1	none (no result: DUSP3 inh)
COc1ccc(C2=CC(=O)C=CC2=O)cc1	BJeLR lethal 98.6 (no result: PrPC TRFRET, MazF activator)
COc1cccc(Nc2nc(-c3cccs3)nc3ccccc23)c1	PfHsp40 rescue 279
O=[N+]([O-])c1ccccc1Nc1c2ccccc2nc2ccccc12	none
CCNC(=S)Nc1ccc(C)c(S(=O)(=O)Nc2ccccc2OC)c1	PfHsp40 rescue 106
Cc1cc(C)cc(OC(C)CCN2CCC(C(O)(c3ccccc3)c3ccccc3)CC2)c1 (stereo not drawn)	none (no result: MazF activator, PrP 5UTR inh, PfHsp40 rescue, DUSP3 inh, BJeLR lethal)
O=C(COc1ccc(Cl)cc1)Nc1ccccc1Cl	DUSP3 inh 53.9
O=C(Cn1cc(S(=O)(=O)Cc2ccc([N+](=O)[O-])cc2)c2ccccc21)N1CCOCC1	none
O=C(CSc1ccc(-c2cccnc2)nn1)Nc1ccc(F)cc1	none
S=C(SCc1c(Cl)cccc1Cl)N1CCSCC1	none (no result: MazF activator, PrP 5UTR inh, PfHsp40 rescue, DUSP3 inh, BJeLR lethal)
CCCCc1nnc(NC(=O)CCS(=O)(=O)c2ccc(Cl)cc2)s1	none (no result: DUSP3 inh, BJeLR lethal)
Cc1ccc(-c2c(NC(=O)c3ccccc3)nc3ncccn23)cc1	none (no result: MazF activator, PrP 5UTR inh, PfHsp40 rescue, DUSP3 inh, BJeLR lethal)
CC(=O)N(c1ccccc1C)C1CCCC1	none
CCc1ccc(/C=C2\SC(=S)N(CCC(=O)NCCCN3CCOCC3)C2=O)cc1	BJeLR lethal 103
CNc1ccccc1C(C)(C)c1cn(-c2ccc([N+](=O)[O-])cc2)nn1	DUSP3 inh 52.9
O=C(CN1C(=O)NC(CCc2ccccc2)C1=O)Nc1ccccc1C(F)(F)F (stereo not drawn)	none (no result: DUSP3 inh, BJeLR lethal)
C=CCC1c2cccc(C(=O)O)c2C(=O)N1c1cccc(OC)c1 (stereo not drawn)	none
Clc1ccc(/C=C/c2nc3ccccc3[nH]2)c(Cl)c1	none
CC(C)(C)NC(=O)[C@H](c1cccnc1)N(C(=O)c1ccco1)c1ccc(C(C)(C)C)cc1	none (no result: MazF activator, PrP 5UTR inh, PfHsp40 rescue, DUSP3 inh, BJeLR lethal)
O=C(COC(=O)c1cc(-c2cccs2)nc2ccccc12)NC1CCS(=O)(=O)C1 (stereo not drawn)	none
COc1ccnc2c1c(=O)n(Cc1c(F)cccc1Cl)c(=O)n2C	DUSP3 inh 50
